Experimental data taken from PubChem BioAssay.
Calls of active or inactive are those of the source. Unless noted, no rule for the calls is given here.

How the values were obtained:
[1] = test system: Wnt5a (protein binding on small-molecule microarray); experiment: Wnt5a binders on small-molecule microarray, primary screen, biophysical, 635/667 nm fluorescence (AID 1142); conditions: 635 nm fluorescence, higher = more signal;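 also: fluorescence read at 667 nm with signal to noise per printed feature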
[2] = cell viability in Huh7 cells, primary screen, cytotoxicity control for HCV replication inhibitor project, CellTiter-Glo luminescence, basal, 48 h (AID 1143); conditions: Huh7 HCV replicon, higher = more signal, called active from +8 up or from −8 down;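 also: Huh7 hepatoma cells carrying a hepatitis C replication reporter with no stimulus; test concentration not given here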
[3] = P. aeruginosa biofilm formation inhibitors, primary screen, PAO1 strain, BacTiter-Glo luminescence, LB-PBS (AID 1144); conditions: 12 h, higher = more signal
[4] = CREB reporter modulators without forskolin, primary screen, cell-based, PC12, CRE-LacZ reporter, unstimulated (AID 1145); conditions: no forskolin, luminescence, 4.5 h, higher = more signal, called active from +8 up or from −8 down
[5] = CREB reporter modulators under forskolin, primary screen, cell-based, PC12, CRE-LacZ reporter, forskolin-stimulated (AID 1146); conditions: luminescence, 4.5 h, higher = more signal, called active from +8 up or from −8 down;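 also: PC12 cells with 6xCRE LacZ reporter stimulated by forskolin 10 µM; beta-galactosidase reporter signal reflecting CREB driven transcription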
[6] = biological target: Streptavidin (Streptomyces avidinii) (UniProt P22629); experiment: streptavidin binders on small-molecule microarray, primary screen, artefact control for SMM compound annotation, biophysical, 635/667 nm fluorescence (AID 1147); conditions: streptavidin binding, higher = more signal;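 also: signal reflects streptavidin binding to arrayed compounds as a control protein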
Chain of Streptavidin (Streptomyces avidinii) (P22629 whole entry, looked up): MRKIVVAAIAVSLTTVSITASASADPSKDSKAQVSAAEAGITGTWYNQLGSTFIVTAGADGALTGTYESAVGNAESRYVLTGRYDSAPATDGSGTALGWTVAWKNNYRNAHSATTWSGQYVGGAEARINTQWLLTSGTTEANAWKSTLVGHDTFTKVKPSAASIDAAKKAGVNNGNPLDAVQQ

[7] = small-molecule binders of probe aInhba, primary screen, biochemical, small-molecule microarray, 635/667 nm fluorescence (AID 1148); conditions: higher = more signal;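 also: score merges 667nm spot fluorescence with signal-to-noise for antibody binding to printed compounds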
[8] = biological target: Torsin-1A (Homo sapiens) (UniProt O14656); experiment: torsin A binders from cell lysate, primary screen, small-molecule microarray, wild-type, 635/667 nm (AID 1149); conditions: COS7 hTOR1A-WT lysate, 635 nm fluorescence, higher = more signal
Chain of Torsin-1A (Homo sapiens) (O14656 whole entry, looked up): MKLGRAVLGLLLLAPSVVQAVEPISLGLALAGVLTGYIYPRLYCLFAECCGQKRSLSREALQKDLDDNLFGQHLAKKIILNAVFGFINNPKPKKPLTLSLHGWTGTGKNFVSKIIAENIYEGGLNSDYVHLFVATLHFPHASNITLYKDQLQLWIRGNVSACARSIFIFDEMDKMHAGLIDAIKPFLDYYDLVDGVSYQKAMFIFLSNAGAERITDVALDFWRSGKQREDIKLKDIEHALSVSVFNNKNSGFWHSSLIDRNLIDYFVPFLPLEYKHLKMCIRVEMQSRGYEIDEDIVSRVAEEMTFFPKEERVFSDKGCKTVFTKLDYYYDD

[9] = biological target: Torsin-1A (Homo sapiens) (UniProt O14656); experiment: small-molecule binders of mutant TOR1A in lysate, primary screen, cell lysate, small-molecule microarray, COS7 lysate, 635/667 nm fluorescence (AID 1150); conditions: COS7 hTOR1A mutant lysate, 635 nm fluorescence, higher = more signal;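 also: score pools 667 nm emission and signal to noise measuring lysate protein binding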
[10] = test system: Sonic hedgehog protein (Shh); experiment: small-molecule binders of Shh protein, primary screen, biochemical, small-molecule microarray, 635/667 nm fluorescence (AID 1151); conditions: small-molecule microarray binding, 635 nm fluorescence; higher = more signal;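 also: Shh protein binding to compounds spotted on small-molecule microarray slides; score combines spot fluorescence intensity with signal-to-noise across triplicate slides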
[11] = E. coli DRC41 culture turbidity changes, primary screen, E. coli filamentation inducer project, strain DRC41, OD650, 48 h (AID 1152);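 also: E. coli MC1000 strain DRC41 lacking acrAB efflux pump and sulA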; conditions: E. coli DRC41 (acrAB sulA), higher = more signal, called active from +8 up or from −8 down
[12] = small-molecule binders of probe aLefty1, primary screen, biochemical, small-molecule microarray, 635/667 nm fluorescence (AID 1153); conditions: higher = more signal;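 also: score merges spot fluorescence with signal-to-noise ratio from the scanned slide images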
[13] = PSAC antagonists in infected red cells, primary screen, cell-based, P. falciparum Indochina, OD700, 1 h (AID 1154); conditions: P. falciparum Indochina infected RBC osmotic lysis, higher = more signal, called active from +8 up or from −8 down
[14] = PSAC antagonists in infected red cells, primary screen, cell-based, P. falciparum Indochina, OD700, 2 h (AID 1155);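 also: lysis reports solute entry through the parasite surface anion channel PSAC; channel blockers reduce lysis of infected cells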; conditions: P. falciparum Indochina infected erythrocytes, osmotic lysis OD700; higher = more signal, called active from +8 up or from −8 down
[15] = osmotic lysis modulators in infected erythrocytes, primary screen, PSAC antagonist project, cell-based, P. falciparum Indochina, OD700, 3 h (AID 1156); conditions: higher = more signal, called active from +8 up or from −8 down
[16] = PSAC antagonists in infected red cells, primary screen, cell-based, P. falciparum Indochina, OD700, 18 h (AID 1157); conditions: P. falciparum Indochina infected erythrocytes, osmotic lysis OD700, 18 h; higher = more signal, called active from +8 up or from −8 down
[17] = modulators of S6 phosphorylation in cells, primary screen, cell-based, A549, cytoblot, luminescence, serum-stimulated (AID 1158); conditions: A549 phospho-S6 cytoblot, 5 h, higher = more signal;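 also: serum-stimulated A549 lung adenocarcinoma cells; signal is phosphorylated S6 detected by cytoblot immunostaining with HRP secondary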
[18] = biological target: NADPH oxidase 2 (Homo sapiens) (UniProt P04839); experiment: NOX2-dependent H2O2 signal modulators, primary screen, NOX inhibitor project, cell-based, HEK293-NOX2, PMA-stimulated, Amplex Red fluorescence (AID 1159); conditions: 45 min, higher = more signal, called active from +8 up or from −8 down; also: test concentration not given here
Chain of NADPH oxidase 2 (Homo sapiens) (P04839 whole entry, looked up): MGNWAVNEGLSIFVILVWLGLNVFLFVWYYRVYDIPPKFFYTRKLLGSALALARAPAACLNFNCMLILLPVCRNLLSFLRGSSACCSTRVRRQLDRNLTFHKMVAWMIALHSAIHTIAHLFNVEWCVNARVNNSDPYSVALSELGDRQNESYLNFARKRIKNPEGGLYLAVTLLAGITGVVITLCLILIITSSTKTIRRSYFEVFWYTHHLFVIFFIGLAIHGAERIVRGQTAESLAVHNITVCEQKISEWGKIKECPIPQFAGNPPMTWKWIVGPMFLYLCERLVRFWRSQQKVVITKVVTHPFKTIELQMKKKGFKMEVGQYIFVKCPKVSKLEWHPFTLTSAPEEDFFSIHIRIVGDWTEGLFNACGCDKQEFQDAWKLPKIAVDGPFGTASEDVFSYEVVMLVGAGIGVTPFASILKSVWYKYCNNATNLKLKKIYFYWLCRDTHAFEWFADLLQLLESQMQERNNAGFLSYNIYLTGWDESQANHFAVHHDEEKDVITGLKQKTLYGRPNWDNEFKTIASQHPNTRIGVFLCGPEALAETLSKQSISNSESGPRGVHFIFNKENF

[19] = biological target: NADPH oxidase 4 (Homo sapiens) (UniProt Q9NPH5); experiment: NOX4-dependent H2O2 signal modulators, primary screen, NOX inhibitor project, cell-based, HEK293-NOX4, tetracycline-induced, Amplex Red fluorescence (AID 1160); conditions: 45 min, higher = more signal, called active from +8 up or from −8 down
Chain of NADPH oxidase 4 (Homo sapiens) (Q9NPH5 whole entry, looked up): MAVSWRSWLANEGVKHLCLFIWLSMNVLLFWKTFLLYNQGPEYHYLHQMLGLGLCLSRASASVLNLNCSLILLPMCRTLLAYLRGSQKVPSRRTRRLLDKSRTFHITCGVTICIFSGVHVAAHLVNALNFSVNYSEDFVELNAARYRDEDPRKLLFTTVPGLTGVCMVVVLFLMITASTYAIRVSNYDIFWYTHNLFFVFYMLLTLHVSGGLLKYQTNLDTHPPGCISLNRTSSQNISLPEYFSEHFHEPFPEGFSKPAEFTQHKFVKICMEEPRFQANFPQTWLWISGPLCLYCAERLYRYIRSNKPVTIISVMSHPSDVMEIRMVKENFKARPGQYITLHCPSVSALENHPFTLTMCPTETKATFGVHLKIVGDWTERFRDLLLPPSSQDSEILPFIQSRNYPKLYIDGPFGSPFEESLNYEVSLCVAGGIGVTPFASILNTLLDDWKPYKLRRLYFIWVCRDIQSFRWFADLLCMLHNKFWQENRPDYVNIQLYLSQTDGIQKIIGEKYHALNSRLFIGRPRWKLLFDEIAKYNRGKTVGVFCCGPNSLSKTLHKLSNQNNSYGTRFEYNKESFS

[20] = biological target: NADPH oxidase 5 (Homo sapiens) (UniProt Q96PH1); experiment: NOX5-dependent H2O2 signal modulators, primary screen, NOX inhibitor project, cell-based, HEK293-NOX5, Amplex Red fluorescence (AID 1161); conditions: HEK293-NOX5, ionomycin, 45 min, higher = more signal
Chain of NADPH oxidase 5 (Homo sapiens) (Q96PH1 whole entry, looked up): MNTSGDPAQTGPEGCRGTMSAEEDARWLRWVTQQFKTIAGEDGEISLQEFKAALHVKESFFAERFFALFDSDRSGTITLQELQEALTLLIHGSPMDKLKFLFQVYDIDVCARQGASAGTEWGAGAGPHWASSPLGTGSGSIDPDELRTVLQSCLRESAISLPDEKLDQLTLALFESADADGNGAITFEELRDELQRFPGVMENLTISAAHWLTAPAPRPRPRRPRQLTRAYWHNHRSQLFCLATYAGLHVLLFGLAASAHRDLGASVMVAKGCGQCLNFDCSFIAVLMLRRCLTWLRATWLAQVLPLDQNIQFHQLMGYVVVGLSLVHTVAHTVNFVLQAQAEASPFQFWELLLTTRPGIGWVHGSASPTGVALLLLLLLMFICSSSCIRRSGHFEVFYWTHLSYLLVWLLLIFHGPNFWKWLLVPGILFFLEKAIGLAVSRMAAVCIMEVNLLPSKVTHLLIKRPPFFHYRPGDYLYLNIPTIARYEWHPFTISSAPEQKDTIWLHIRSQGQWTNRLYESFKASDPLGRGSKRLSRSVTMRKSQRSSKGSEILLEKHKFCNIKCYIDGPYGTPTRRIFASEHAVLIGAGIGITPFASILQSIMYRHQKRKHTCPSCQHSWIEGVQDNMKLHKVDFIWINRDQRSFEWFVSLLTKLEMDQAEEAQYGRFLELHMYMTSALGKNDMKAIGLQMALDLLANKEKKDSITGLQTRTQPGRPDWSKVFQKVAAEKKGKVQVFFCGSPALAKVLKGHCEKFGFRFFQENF

## O=C1C2C=CC(C(O)c3ccc(F)cc3)N(Nc3ccc([N+](=O)[O-])cc3)C2C(=O)N1c1ccccc1 (stereo not given)
[1]
  composite z-score: 0.241
[2]
  z-score: -0.0129 (inactive)
[3]
  z-score: -0.615 (inactive)
[4]
  z-score: -0.415 (inactive)
[5]
  z-score: 0.15 (inactive)
[6]
  composite z-score: 1.39
[7]
  composite z-score: 0.0487
[8]
  composite z-score: -0.232
[9]
  composite z-score: 0.187
[10]
  composite z-score: -0.241
[11]
  z-score: -1.01 (inactive)
[12]
  composite z-score: 0.129
[13]
  z-score: 19.7 (active)
[14]
  z-score: 3.8 (inactive)
[15]
  z-score: 0.721 (inactive)
[16]
  z-score: 1.22 (inactive)
[17]
  z-score: -0.454
[18]
  z-score: -0.95 (inactive)
[19]
  z-score: -2.96 (inactive)
[20]
  z-score: -1.91

## COC(=O)[C@@]1(Cc2ccc(F)cc2)[C@H]2c3cc(C(=O)N(C)C)n(Cc4ccc(C)o4)c3C[C@H]2CN1C(=O)c1ccccc1
[1]
  composite z-score: 0.798
[2]
  z-score: -2.07 (inactive)
[3]
  z-score: -0.927 (inactive)
[4]
  z-score: 0.387 (inactive)
[5]
  z-score: -0.554 (inactive)
[6]
  composite z-score: -0.649
[7]
  composite z-score: 1.7
[8]
  composite z-score: 4.51
[9]
  composite z-score: 4.51
[10]
  composite z-score: -0.81
[11]
  z-score: -0.92 (inactive)
[12]
  composite z-score: 2.34
[13]
  z-score: 5.03 (inactive)
[14]
  z-score: 1.73 (inactive)
[15]
  z-score: 0.951 (inactive)
[16]
  z-score: 1.3 (inactive)
[17]
  z-score: -0.239
[18]
  z-score: 0.455 (inactive)
[19]
  z-score: 0.056 (inactive)
[20]
  z-score: 0.604

## COc1ccc(C(O)C2C=CC3C(=O)N(C)C(=O)C3N2N(c2ccccc2)c2ccccc2)c2ccccc12 (stereo not given)
[1]
  composite z-score: 0.151
[2]
  z-score: 0.497 (inactive)
[3]
  z-score: -0.347 (inactive)
[4]
  z-score: 0.246 (inactive)
[5]
  z-score: 1.1 (inactive)
[6]
  composite z-score: 0.797
[7]
  composite z-score: 0.0342
[8]
  composite z-score: 0.415
[9]
  composite z-score: 0.526
[10]
  composite z-score: 1.11
[11]
  z-score: -1.24 (inactive)
[12]
  composite z-score: 0.407
[13]
  z-score: 1.24 (inactive)
[14]
  z-score: 1.4 (inactive)
[15]
  z-score: 0.39 (inactive)
[16]
  z-score: 1.32 (inactive)
[17]
  z-score: -1.19
[18]
  z-score: -0.549 (inactive)
[19]
  z-score: -0.247 (inactive)
[20]
  z-score: -0.716

## O=C1O[C@@H](c2ccccc2)[C@@H](c2ccccc2)N2[C@@H](c3ccccc3OCCO)[C@]3(C(=O)Nc4ccccc43)[C@@H](C(=O)O)[C@H]12
[1]
  composite z-score: 0.205
[2]
  z-score: -0.99 (inactive)
[3]
  z-score: -0.0695 (inactive)
[4]
  z-score: 0.568 (inactive)
[5]
  z-score: 2.62 (inactive)
[6]
  composite z-score: 1.38
[7]
  composite z-score: -0.103
[8]
  composite z-score: 0.332
[9]
  composite z-score: 1.14
[10]
  composite z-score: 0.0546
[11]
  z-score: -0.749 (inactive)
[12]
  composite z-score: -0.518
[13]
  z-score: 0.749 (inactive)
[14]
  z-score: 0.745 (inactive)
[15]
  z-score: -1.6 (inactive)
[16]
  z-score: 0.761 (inactive)
[17]
  z-score: 0.128
[18]
  z-score: 2.66 (inactive)
[19]
  z-score: 0.516 (inactive)
[20]
  z-score: 1.24

## O=C1C2C=CC(C(O)C=Cc3ccc([N+](=O)[O-])cc3)N(Nc3ccccc3F)C2C(=O)N1c1ccccc1 (stereo not given)
[1]
  composite z-score: 0.265
[2]
  z-score: -0.071 (inactive)
[3]
  z-score: 0.0113 (inactive)
[4]
  z-score: -0.424 (inactive)
[5]
  z-score: -0.156 (inactive)
[6]
  composite z-score: 1.77
[7]
  composite z-score: 0.095
[8]
  composite z-score: 0.422
[9]
  composite z-score: 0.31
[10]
  composite z-score: -0.0025
[11]
  z-score: -1.37 (inactive)
[12]
  composite z-score: 0.329
[13]
  z-score: 13.1 (active)
[14]
  z-score: 3.11 (inactive)
[15]
  z-score: 0.105 (inactive)
[16]
  z-score: 1.59 (inactive)
[17]
  z-score: -0.832
[18]
  z-score: -1.43 (inactive)
[19]
  z-score: -3.02 (inactive)
[20]
  z-score: -3.26

## CC(=CC1CCCCC1)[C@@H](NC(=O)c1cccnc1)c1ccc(-c2ccccc2)cc1
[1]
  composite z-score: -0.444
[2]
  z-score: -2.65 (inactive)
[3]
  z-score: 0.477 (inactive)
[4]
  z-score: 1.34 (inactive)
[5]
  z-score: 1.24 (inactive)
[6]
  composite z-score: 0.0816
[7]
  composite z-score: -0.0986
[8]
  composite z-score: -0.77
[9]
  composite z-score: -0.278
[10]
  composite z-score: -0.683
[11]
  z-score: -2.67 (inactive)
[12]
  composite z-score: 0.188
[13]
  z-score: 1.85 (inactive)
[14]
  z-score: 0.943 (inactive)
[15]
  z-score: -0.0465 (inactive)
[16]
  z-score: 0.348 (inactive)
[17]
  z-score: -0.849
[18]
  z-score: -1.27 (inactive)
[19]
  z-score: -2.55 (inactive)
[20]
  z-score: -0.0302

## C=CC[C@]1(C(=O)N2CCOCC2)N=C(c2ccc(OCCCO)cc2)O[C@H]1c1ccccc1N=[N+]=[N-]
[1]
  composite z-score: 0.268
[2]
  z-score: -4.25 (inactive)
[3]
  z-score: -0.0153 (inactive)
[4]
  z-score: -0.193 (inactive)
[5]
  z-score: -1.78 (inactive)
[6]
  composite z-score: 0.883
[7]
  composite z-score: 0.122
[8]
  composite z-score: 0.35
[9]
  composite z-score: 0.705
[10]
  composite z-score: -0.269
[11]
  z-score: 0.65 (inactive)
[12]
  composite z-score: 0.448
[13]
  z-score: 33.6 (active)
[14]
  z-score: 29.5 (active)
[15]
  z-score: 3.29 (inactive)
[16]
  z-score: 7.61 (inactive)
[17]
  z-score: 2.04
[18]
  z-score: -1.82 (inactive)
[19]
  z-score: 0.451 (inactive)
[20]
  z-score: -2.56

## CCCCCCc1nc(-c2ccc(-c3ccc(Cl)c(Cl)c3)o2)cc2c1[Si](C(C)C)(C(C)C)O[C@H]2c1ccccc1
[1]
  composite z-score: -0.355
[2]
  z-score: -0.731 (inactive)
[3]
  z-score: -0.206 (inactive)
[4]
  z-score: -0.113 (inactive)
[5]
  z-score: 0.497 (inactive)
[6]
  composite z-score: -0.711
[7]
  composite z-score: -0.0719
[8]
  composite z-score: -0.512
[9]
  composite z-score: 0.978
[10]
  composite z-score: -0.434
[11]
  z-score: 0.321 (inactive)
[12]
  composite z-score: -0.598
[13]
  z-score: 0.439 (inactive)
[14]
  z-score: 0.0435 (inactive)
[15]
  z-score: 1.47 (inactive)
[16]
  z-score: 0.333 (inactive)
[17]
  z-score: 0.205
[18]
  z-score: -1.24 (inactive)
[19]
  z-score: -1.44 (inactive)
[20]
  z-score: -1.49

## O=C(O)[C@H](Cc1ccccc1)n1cc(-c2ccccc2)nn1
[1]
  composite z-score: 0.469
[2]
  z-score: 0.594 (inactive)
[3]
  z-score: 0.192 (inactive)
[4]
  z-score: 1.56 (inactive)
[5]
  z-score: 0.219 (inactive)
[6]
  composite z-score: 0.572
[7]
  composite z-score: -0.0494
[8]
  composite z-score: 0.0641
[9]
  composite z-score: 0.804
[10]
  composite z-score: 0.172
[11]
  z-score: -0.695 (inactive)
[12]
  composite z-score: -0.144
[13]
  z-score: -0.256 (inactive)
[14]
  z-score: 0.216 (inactive)
[15]
  z-score: -0.564 (inactive)
[16]
  z-score: 0.161 (inactive)
[17]
  z-score: 0.473
[18]
  z-score: -1.58 (inactive)
[19]
  z-score: 0.283 (inactive)
[20]
  z-score: -0.837
